GPR151 activ – activators of human GPR151, primary screen, cell-based, PathHunter beta-arrestin, luminescence. G-protein coupled receptor 151 (Homo sapiens), Q8TDV0. PathHunter beta-arrestin GPR151 cells. activation, % at 11.2 µM. 1% of 650,000 active. AID 1508602, 2020; in the data active = activation above about 4.9%
Target sequence (Q8TDV0 whole entry, looked up): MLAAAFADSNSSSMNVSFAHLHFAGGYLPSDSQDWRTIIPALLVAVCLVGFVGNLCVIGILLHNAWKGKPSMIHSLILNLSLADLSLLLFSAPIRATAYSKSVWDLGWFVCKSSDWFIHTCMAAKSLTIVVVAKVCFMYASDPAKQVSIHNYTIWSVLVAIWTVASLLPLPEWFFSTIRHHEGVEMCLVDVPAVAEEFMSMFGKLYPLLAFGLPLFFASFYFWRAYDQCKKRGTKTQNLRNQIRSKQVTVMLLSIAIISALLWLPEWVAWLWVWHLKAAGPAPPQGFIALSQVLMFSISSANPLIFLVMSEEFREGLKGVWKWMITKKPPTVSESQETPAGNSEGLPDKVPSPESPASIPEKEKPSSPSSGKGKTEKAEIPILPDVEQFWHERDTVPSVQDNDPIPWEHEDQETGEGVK
TEAD-YAP block – TEAD-YAP interaction inhibition, primary screen, TEAD-YAP interaction inhibitor project, luminescence, HEK-TIYL cells. TEAD-Gal4/YAP UAS-luciferase luminescence. inhibition, % at 9.12 µM. 1.4% of 640,000 active. AID 1259422, 2018; in the data active = inhibition above about 32%
FBW7 act – FBW7 E3 ligase activators, primary screen, biochemical, AlphaScreen, human; F-box/WD repeat-containing protein 7 (Homo sapiens), Q969H0; AlphaScreen FBW7–phospho-cyclin E peptide binding, activator screen; normalized activity (activation), % at 26.1 µM; 0.13% of 650,000 active; AID 1259310, 2017; in the data active = normalized activity above about 1.9%;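 note: purified mutant Fbw7 with reduced substrate affinity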
MITF inh – MITF inhibitors, primary screen, biochemical, AlphaScreen, human | inhibition, % at 2.6 µM | 0.91% of 650,000 active | AlphaScreen MITF homodimerization, bead proximity signal | Microphthalmia-associated transcription factor (Homo sapiens), O75030; in the data active = inhibition above about 50%
Large screens that a line does not name were inactive. A selection: hits, their analogues and other compounds. The true share with any hit is near 3.4%.

c1cc2c(cc1Nc1nc(N3CCCCC3)nc(N3CCCCC3)n1)OCO2	FBW7 act 2.2
Cc1ccc(NC(=O)C(C)NC(=O)CC23CC4CC(CC(C4)C2)C3)cc1 (stereo not given)	none
c1ccc(CNc2nc(Nc3cnccn3)nc3c2ncn3-c2ccsc2)cc1	none
CC(=O)c1cccc(NC(=O)N2CCN(C/C=C/c3ccccc3)CC2)c1	none
O/N=C/c1ccc[n+](C/C=C/c2ccccc2)c1	none
Cc1c(/C=N/NC(=O)C(O)(c2ccccc2)c2ccccc2)c(=O)n(-c2ccccc2)n1C	none
O=C1C(=O)N(CCO)C(c2ccc([N+](=O)[O-])cc2)/C1=C(/O)c1ccc(Cl)cc1 (stereo not given)	none
CCOc1c(Cl)cc(C(=O)OCC(=O)N2c3ccccc3NC(=O)C2(C)C)cc1OC	TEAD-YAP block 32
CCOc1c(Br)cc(C(=O)NN)cc1OC	TEAD-YAP block 52
COc1cccc(OC)c1OCC(O)CN1CCN(c2ccccn2)CC1 (stereo not given)	none
COc1ccc(C(=O)NC(c2ccc(Cl)cc2)c2cc(Cl)c3cccnc3c2O)cc1 (stereo not given)	none
Cc1c(Cc2ccc3c(c2)OCO3)sc(NC(=O)CCc2ccccc2)c1C(N)=O	TEAD-YAP block 56
Cc1ccc(N/C(=N/S(=O)(=O)c2cccs2)c2ccccc2)cc1F	TEAD-YAP block 40
Cc1[nH]c(=O)[nH]c(=O)c1S(=O)(=O)Nc1ccc(OC(F)(F)F)cc1	none
COc1cc([N+](=O)[O-])ccc1NC(=O)c1ccc(S(=O)(=O)N2CCOCC2)cc1	none
COc1cccc2c1OC1(CCC(C)CC1)N1N=C(c3ccc(C)o3)CC21 (stereo not given)	TEAD-YAP block 32.9
Cc1cc2c(c(=O)n1Cc1cccs1)C(c1ccccc1Cl)C(C#N)=C(N)O2 (stereo not given)	none
COc1cccc(NC(=O)c2ccc(C)cc2Cl)c1	TEAD-YAP block 67
c1cncc(-c2nnc(SCc3nc4ccccc4[nH]3)o2)c1	TEAD-YAP block 44
CC(=O)Nc1cccc(NC(=O)c2ccc(Br)cc2)c1	none
CCN(CC)C(=O)CSc1nc2n[nH]c(C)c2c(=N)n1-c1ccc(Oc2ccccc2)cc1	TEAD-YAP block 42
CCCNC(=O)c1ccnc(N2CCCC(C(=O)N(CC)CC)C2)c1 (stereo not given)	none
CCOC(=O)CNC(=O)c1sc2cc(C)ccc2c1Cl	none
Cc1ccc(NC(=O)C(C)N2Cc3ccccc3C2=O)nc1 (stereo not given)	TEAD-YAP block 81.8
CCOC(=O)C(=O)NCC(c1cccs1)S(=O)(=O)c1ccccc1 (stereo not given)	none
CCOc1ccc(C(=O)O/N=C(\N)c2ccccn2)cc1	TEAD-YAP block 91
NC(=O)c1sc2nc3cc4c(cc3cc2c1N)OCCO4	TEAD-YAP block 97
O=C(COc1ccc(/C=C2/NC(=O)N(c3ccccc3)C2=O)cc1)Nc1ccc(F)cc1	none
CCOC(=O)c1sc(NC(=O)C(C)Sc2nnc(CNC(=O)COc3ccccc3)n2-c2cccc(C)c2)c(C(=O)OCC)c1C (stereo not given)	none
O=C(Nc1cccc(O)c1)c1ccc([N+](=O)[O-])cc1Cl	TEAD-YAP block 73
CC1CCCN(c2ncnc3c(-c4ccccc4)nsc23)C1 (stereo not given)	TEAD-YAP block 80
CC/C(C)=N\NC(=O)c1cc(-c2ccccc2)nc2ccccc12	none
c1ccc(Nc2cc(-c3cccnc3)nc(-c3ccncc3)n2)cc1	none
COc1cc(-c2cnc3ccc(NCc4cccs4)nn23)cc(OC)c1OC	none
O=C(NC1CCCCC1)c1ccccc1C(F)(F)F	none
Oc1ccc(Br)c(C(Nc2ccccn2)c2ccc3cccnc3c2O)c1 (stereo not given)	TEAD-YAP block 85
CCN1/C(=C/c2cccc[n+]2C)C=Cc2ccccc21	TEAD-YAP block 75
CCn1c(C)nc2cc(C(=O)N/N=C/c3ccc(O)c(O)c3O)ccc21	MITF inh 75
Cc1ccc(C(Nc2cc(Cl)ncn2)C(F)(F)F)cc1 (stereo not given)	TEAD-YAP block 34
CCc1ccc2[nH]c(=O)c(CN(Cc3nnnn3Cc3ccco3)CC3CCCO3)cc2c1 (stereo not given)	none
COc1ccc(C(=O)Nc2ccncc2)cc1[N+](=O)[O-]	none
CCOC(=O)Nc1cccc(F)c1N1CCC2(CC1)OCCO2	none
CCOC(=O)c1ccc(N2C(=O)CC(N3CCc4ccccc43)C2=O)cc1 (stereo not given)	none
COc1ccc(CCNC(CC(=O)Nc2ccc(Oc3ccccc3)cc2)C(=O)O)cc1 (stereo not given)	none
COc1ccccc1-n1c(SCC(=O)N(C)C)nnc1-c1cccnc1	none
CCCC[n+]1ccc(/C=C2\C=Cc3ccccc3N2CC)c2cc(C)ccc21	TEAD-YAP block 92, MITF inh 72
O=C(Nc1sccc1C(=O)Nc1cccc([N+](=O)[O-])c1)c1ccco1	TEAD-YAP block 39
Cn1cc(C(=O)Nc2ccc(F)c(Cl)c2)nn1	none
Cc1cc(OCC(=O)Nc2ccc3c(c2)OCO3)c(C)cc1Br	none
CCNc1nc(NCC)n2c(SCC(=O)Nc3cccc(Cl)c3C)nnc2n1	MITF inh 76
COc1cc(Nc2nc(Nc3cc(OC)c(OC)c(OC)c3)c3ncn(-c4ccsc4)c3n2)cc(OC)c1OC	TEAD-YAP block 50
CCN1CCN(Cc2ccc(NC(=O)Nc3cc(F)ccc3F)cc2)CC1	TEAD-YAP block 40
COc1ccccc1CNC(=O)COc1ccccc1	none
O=C(Cc1ccccc1)Nc1ncc(Cc2ccccc2)s1	none
CCOC(=O)c1cccc(NC2C=CS(=O)(=O)C2)c1 (stereo not given)	TEAD-YAP block 63
COc1ccc(CN2CCN(Cc3cccc(Br)c3)CC2)cc1OC	none
C/C(=N/NC(=O)c1ccccc1Cl)C(C)(C)C	none
CCNc1nc(Nc2ccc(NC(C)=O)cc2)c2ncn(-c3ccccc3)c2n1	none
Cn1cccc1C(=O)NC(=O)COC(=O)c1cc(-c2ccco2)nc2ccccc12	MITF inh 77.2
Cc1ccc2cc3c(nc2c1)-c1ccccc1C3	TEAD-YAP block 60
CCOC(=O)C1=C(C)NC(=S)NC1c1ccc2ccccc2c1 (stereo not given)	none
Nc1nc(NC2CCN(Cc3ccccc3)CC2)nc2nc[nH]c12	none
O=C(O)COc1ccc(NC(=O)COc2ccc(Cl)cc2)cc1	none
COc1ccc(CNC(=O)c2c(C)[nH]c(C(C)=O)c2C)cc1	TEAD-YAP block 58
CCOc1ccc(NC(=O)c2c(NC(=O)CC)sc3c2CCC(C(C)(C)C)C3)cc1 (stereo not given)	none
Cn1c(Nc2nc(NCc3nc4ccccc4[nH]3)c3ncn(C4CCCCC4)c3n2)nc2ccccc21	TEAD-YAP block 34
CC(=O)Nc1ccc(/C=C2\CCc3ccccc3C2=O)cc1	TEAD-YAP block 70
COc1ccc(OCCOCCOc2ccccc2C=O)cc1	TEAD-YAP block 46
CC(C)Oc1ccc(C(=O)Nc2cccc(F)c2)cc1	TEAD-YAP block 43
CCCNc1cc(Nc2ccccn2)nc(N)n1	TEAD-YAP block 34
Cc1cccc(C(=O)Nc2snc(Cl)c2C#N)c1	TEAD-YAP block 38.6
COc1ccccc1C(=O)NC(=O)CSc1cccc[n+]1[O-]	none
